Many of the other results were omitted from the sample, so hits are more common in it than they were.
Pf Dd2 growth: qHTS Primary assay for Inhibitors of Plasmodium falciparum Dd2 growth in vitro; P. falciparum Dd2 growth, SYBR Green, 72 h; Potency, µM (series often up to 28.9 µM), hits mostly inhibitors; 120,000 tested, 4.3% active; AID 1347417, 2020; active means well fitted inhibition curve with a large enough effect; further: nearly all actives have a fitted effect of over 65% in size
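Readout: SYBR Green fluorescence, 485 nm excitation, 535 nm emission, after ~16 h lysis at 37C. Before that, Dd2-infected red cells (2.5% hematocrit) grew 72 h with compound, 29 uM top final concentration.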
Of the large screens only hits and unclear results are named; the others gave an inactive call.

Cc1cccc(-c2noc([C@@H]3Cc4nc[nH]c4CN3C(=O)Nc3cccc(F)c3)n2)c1	Pf Dd2 growth 12.6µM
COc1ccccc1-c1cc2c(ccn2Cc2ccncc2)c(N2CCOCC2)n1	none
Cc1nn(CC(=O)N2CCC3(CCCN(C)CC3)CC2)c(=O)c2ccccc12	none
COCCNc1ccc(-c2noc([C@@H]3CCCN3Cc3cc(OC)c(OC)c(OC)c3)n2)cn1	Pf Dd2 growth 8.9µM
CCCCCSc1nnc(-c2ccc(Br)cc2)o1	none
COc1cccc(N2CC(C)N(C(=O)Cc3c(C)nc(N)nc3C)CC2=O)c1 (stereo unspecified)	none
O=C(NC(=O)c1ccccc1)Nc1ccc(-n2nc(C(F)(F)F)cc2C(F)(F)F)cc1	none
COc1ccc(-c2nc(C)nc3c2CN(C(=O)c2ccccn2)CC3)cc1	none
CC#CCn1cc2c3c(cccc31)[C@H](CC(C)C)N[C@H](C(=O)OC)C2	none
c1cnc2nc(C3CCN(CC4CCCCC4)C3)[nH]c2c1 (stereo unspecified)	none
CCCCNC(=O)CN1C(=O)COc2ccc(S(=O)(=O)N3CCCC3)cc21	none
COc1ccc(NC(=O)COCc2cc(-c3ccco3)on2)cc1Cl	none
O=C([C@H]1C[C@H](Oc2ccccc2)CN1C(=O)c1ccoc1)N1CCOCC1	none
Cc1c(Cl)cccc1NS(=O)(=O)c1ccc(NS(=O)(=O)c2ccc3c(c2)OCCO3)cc1	none
COc1ccc(CCN2C(=O)c3[nH]nc(-c4ccccc4O)c3C2c2ccc(OC)cc2)cc1 (stereo unspecified)	Pf Dd2 growth 10µM
COc1ccc(NC(=O)c2sc3nc4c(c(-c5ccc(OC)cc5)c3c2N)C(=O)CC(C)(C)C4)cc1	Pf Dd2 growth 1µM
Cc1conc1CN1CC2(C1)NC(=O)c1ccccc1O2	none
COc1cc(-c2noc(CN3CCN(c4ccccc4)CC3)n2)cc(OC)c1OC	none
CCN1C(=O)C2(CCN(S(=O)(=O)Cc3ccc(Cl)cc3)CC2)c2ccccc21	none
O=C(NC[C@@H]1C[C@H](F)CN1)c1ccc(-c2cn(-c3ccccc3)cn2)cc1	none
Cc1nn(-c2ccccc2)c(C)c1[C@@H]1C=C[C@@H](NC(=O)c2ccco2)C1	Pf Dd2 growth 10µM
COc1ccc2c(c1)CCc1sc(NC(=O)c3ccc(Br)cc3)nc1-2	none
CC(=O)Nc1ccc(-c2ccc(=O)n3c2[C@@H]2C[C@@H](CN(C(=O)CN(C)C)C2)C3)cc1	none
O=C1NC(C(=O)NCC2CCN(Cc3ccc(F)cc3)CC2)Cn2cccc21 (stereo unspecified)	none
CN(C)c1ccc(CN2CCCC3(CC(c4cccc(C(F)(F)F)c4)=NO3)C2)cc1 (stereo unspecified)	none
O=C(CN1CCCCCC1)N1CCC2(CC1)CN(Cc1ccccc1)CC2CO (stereo unspecified)	none
CN(Cc1cccc(C(F)(F)F)c1)C(=O)Cc1ccc(F)cc1	none
CCN(CC)S(=O)(=O)c1ccc(C(=O)NCCSc2c(-c3ccc(C)cc3)[nH]c3ccccc23)cc1	Pf Dd2 growth 10µM
OCC1(CN2CCCC2)CCN(Cc2ccc(Cl)cc2F)CC1	none
Cc1ccc(-c2noc(CSc3nnc(C)n3-c3ccc(C)c(C)c3)n2)cc1	none
CCOc1cccc(CC(=O)NCc2ccc3c(c2)CCN3C(=O)c2ccc(F)cc2)c1OCC	none
COc1cc(C(=O)N2CCc3c([nH]c4ccccc34)C2c2ccc(F)cc2)cc(OC)c1OC (stereo unspecified)	Pf Dd2 growth 4.5µM
CCNC(=O)N[C@H]1C[C@@H](Cc2cc(-c3ccccc3)on2)C1(C)C	none
CCOC(=O)c1cccc(NC(=O)C2(S(=O)(=O)c3ccc(C)cc3)CC2)c1	none
Cc1ccc(C(=O)N2CCC3(C2)C(=NC2CCCC2)NC(=O)N3c2cc(F)cc(F)c2)cc1 (stereo unspecified)	none
O=C(c1cnc[nH]1)N1C[C@@H](COc2cccnc2)[C@H](c2ccccn2)C1	none
Cc1ccccc1-c1nc(N2CCOCC2)cc2c1CN(Cc1cnn(C)c1)C2=O	none
CCn1cc(S(=O)(=O)N2C[C@@H](Oc3ccccc3)C[C@@H]2C(=O)NC)cn1	none
CCc1nc2ccc(C(=O)NCCc3ccc(OC)c(OC)c3)cc2nc1CC	none
O=C1NCCOCCCN(S(=O)(=O)c2cccs2)[C@H]2CCC[C@@H]12	none
COC(=O)c1cccnc1-n1c(=O)c2cccnc2n(CC(=O)Nc2c(C)cc(C)cc2C)c1=O	none
O=C(COc1ccccc1)NCC(=O)N1CCCCCCNC(=O)CC1c1ccccc1 (stereo unspecified)	none
CC1(C)C(C(=O)N2CCCC(CNC(=O)c3ccc(F)cc3)C2)C1(C)C (stereo unspecified)	none
Cc1ccc(CN2CCCCCNC(=O)[C@@H]3CCC[C@@H]32)s1	none
Cc1cc(CN2CCn3c(nnc3-c3cccnc3)C2)no1	none
COc1ccc(CCNC(=O)c2ccc3c(Cl)c4c(nc3c2)CCCC4)cc1OC	Pf Dd2 growth 11µM
CCCCCNC(=O)Cc1csc2nc(C)c(-c3cc(C)n(-c4cccc(C)c4)n3)c(=O)n12	none
Cc1ccccc1CNC(=O)c1ccc(Cn2c(SCc3ccccc3)nc3cccnc32)cc1	Pf Dd2 growth 11µM
Cc1ccc(Nc2c(-c3cccc(Cl)c3)nc3cccc(C)n23)cc1	none
O=C1N(Cc2ccccc2)CCOC12CCN([S+](=O)([O-])c1ccccc1)CC2	none
COc1cc(-c2nc(-c3cccc(Cl)c3)c(-c3ccccc3)[nH]2)cc(OC)c1OC	Pf Dd2 growth 10µM
CCCOc1ccccc1C(=O)N1CCCCC1CCN1CCOCC1 (stereo unspecified)	none
O=C(CN1C(=O)COc2ccc(C(=O)COc3cccc(F)c3)cc21)NCc1ccc2c(c1)OCO2	none
FC(F)(F)c1cccc2c(N3CCOC(C(F)(F)F)C3)ccnc12 (stereo unspecified)	none
O=C(CS(=O)(=O)c1nc(-c2ccc(Cl)cc2)cn1-c1ccccc1)Nc1ccc(F)cc1F	none
Cc1ccc(C(=O)N2CCCC(n3cc(-c4nc(C5CC5)no4)nn3)C2)s1 (stereo unspecified)	none
CC(C)(C)OC(=O)N1CCC(c2c(C(=O)NCCN3CCC(Cc4ccccc4)CC3)cnn2-c2ccc(F)cc2)CC1	Pf Dd2 growth 1.58µM
CC(=O)N[C@H]1CC[C@]2(C)CCC([C@H](C)C(=O)NCc3ccc(F)cc3)[C@H](O)[C@H]2[C@@H]1C (stereo partly specified)	none
COc1ccccc1NC(=O)c1sc2nc(C)c(C(=O)Nc3ccc(C)cc3C)c(-c3ccccc3Cl)c2c1N	Pf Dd2 growth 5.6µM
O=c1c2nc(-c3ccc(O)c(F)c3)ccc2ncn1-c1ccc(F)cc1F	none
CC(=O)N(Cc1cccnc1)c1nc2ccc(F)cc2s1	none
Cc1ccc(NC(=O)Cn2c(N(C)Cc3ccccc3)nc(C)cc2=O)c(C)c1	none
O=C(C1CCCCC1)N(Cc1cccnc1)c1nc2ccc(Cl)cc2s1	Pf Dd2 growth 3.16µM
COc1ccccc1N1CCN(CC[C@H]2CN(C(=O)CC(C)(C)C)CC[C@H]2CC(=O)O)CC1	none
COc1ccc(-c2ccc3onc(C)c3n2)cc1OC	none
Cc1ccc(-c2cn(C3CN(C(=O)C(C)CN4CCOCC4)C3)nn2)cc1 (stereo unspecified)	none
COc1ccc(CN2Cc3[nH]cnc3C[C@H]2c2nc(-c3ccc(C)cc3)no2)cc1	Pf Dd2 growth 22µM
